From PubChem BioAssay (NCATS)
Records with an inconclusive call do not appear. Unless noted, calls come from the whole dose curve; as a rule, active = well fitted curve in either direction with a large enough effect (not every such curve was filed as active); inconclusive = small, poorly fitted or top-dose-only effect, or another doubt; inactive = flat fitted curve, though single readings scatter.

Key:
[1] = AP1 Signaling Pathway (AID 357); conditions: ME-180 AP-1-bla reporter, EGF-induced, beta-lactamase ratio, 5 h; at 17.2 µM (top of the series) unless noted;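 note: ME-180 reporter cells stimulated with EGF at its EC50 level; % is set by controls: 0 for no effect and ±100 for the full control effect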
Method in brief: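 Read-out was the 460nm/530nm emission ratio (excitation 405nm) after CCF4 loading for 2.5 hours at room temperature. Cells carried an AP-1-driven beta-lactamase reporter, were stimulated with EC50 EGF plus compound for 5 hours, and AC50 values came from titrations.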

[2] = NFAT Signaling Pathway (AID 444); conditions: Jurkat NFAT-bla M1, carbachol, beta-lactamase ratio, 5 h; at 17.2 µM (top of the series) unless noted;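 note: carbachol stimulus at about its EC50 of 1 µM final; % is set by controls: 0 for no effect and ±100 for the full control effect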
Method in brief: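 Read-out: CCF4 FRET ratio (460 nm/530 nm) after 1 h RT dye loading, used for %activity and AC50 from titration series. Cells: Jurkat NFAT-β-lactamase/M1 line, treated with compound plus 1 uM carbachol for 5 h, 37 °C.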

[3] = Stat Signaling Pathway (AID 446); conditions: ME-180 SIE beta-lactamase reporter, IL-6 stimulated, 5 h; at 17.2 µM (top of the series) unless noted;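 note: ME-180 cervical cancer cells given 40 pM IL-6 alongside compound; SIE-controlled beta-lactamase reporter measured as 460/530 nm FRET emission ratio; % is set by controls: 0 for no effect and ±100 for the full control effect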
Method in brief: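 Reporter line: ME-180 cervical carcinoma, SIE-beta-lactamase. Treatment: compound with 40 pM IL-6, 5 hrs, 37 C, in low-serum OPTI-MEM with 10 mM HEPES pH 7.3. Detection: 460/530 nm fluorescence.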

[4] = target: Glucocorticoid receptor (Homo sapiens) (UniProt P04150); assay: GR-GFP Redistribution (AID 450;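 active = compounds whose dose series gives a full or clear partial fitted curve of increased nuclear translocation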; note: potency is the fitted concentration of half-maximal effect)
Glucocorticoid receptor (Homo sapiens), sequence (P04150 whole entry, looked up): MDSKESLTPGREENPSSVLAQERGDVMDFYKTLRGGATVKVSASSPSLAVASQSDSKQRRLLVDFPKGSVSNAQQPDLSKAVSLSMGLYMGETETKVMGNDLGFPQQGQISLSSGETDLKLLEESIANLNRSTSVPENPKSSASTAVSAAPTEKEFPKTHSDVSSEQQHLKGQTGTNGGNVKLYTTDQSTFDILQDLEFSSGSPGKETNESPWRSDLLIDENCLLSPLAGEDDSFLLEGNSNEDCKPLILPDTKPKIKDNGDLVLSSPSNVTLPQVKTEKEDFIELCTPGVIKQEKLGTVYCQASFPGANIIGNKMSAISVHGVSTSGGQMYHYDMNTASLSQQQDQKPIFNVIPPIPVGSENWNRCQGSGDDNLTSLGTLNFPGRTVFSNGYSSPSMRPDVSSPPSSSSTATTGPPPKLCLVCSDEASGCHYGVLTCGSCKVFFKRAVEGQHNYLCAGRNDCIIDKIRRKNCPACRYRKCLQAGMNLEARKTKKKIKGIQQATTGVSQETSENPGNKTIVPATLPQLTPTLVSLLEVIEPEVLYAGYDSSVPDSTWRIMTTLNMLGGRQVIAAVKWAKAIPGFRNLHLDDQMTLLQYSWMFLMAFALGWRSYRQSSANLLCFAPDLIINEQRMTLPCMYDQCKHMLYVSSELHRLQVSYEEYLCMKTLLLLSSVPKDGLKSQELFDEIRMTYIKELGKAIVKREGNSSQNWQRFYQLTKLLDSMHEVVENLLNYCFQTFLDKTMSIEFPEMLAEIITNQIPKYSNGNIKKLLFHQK

COc1ccc(-c2nnc3sc(-c4c(OC)cccc4OC)nn23)cc1
inactive: activity change, negative = inhibition [1] -13.7% | activity change, negative = inhibition [2] -15.1% | activity, negative = inhibition [3] 6.15% | Potency [4] > 20.6 µM

Cc1cccn2c(=O)c3cc(C#N)c(=N)n(Cc4ccncc4)c3nc12
inactive: activity change, negative = inhibition [1] 6.9% | activity change, negative = inhibition [2] -26.5% | activity, negative = inhibition [3] -5.05% | Potency [4] > 20.6 µM

COc1cccc(C2/C(=C(\O)c3ccc4c(c3)OCCO4)C(=O)C(=O)N2CCCN(C)C)c1OC (stereo not given)
inactive: activity change, negative = inhibition [1] 4.3% | activity change, negative = inhibition [2] 5.21% | activity, negative = inhibition [3] 4.4% | Potency [4] > 20.6 µM

CCCCc1[nH]c(=O)c(C#N)c2c1CSC(C)(C)C2
inactive: activity change, negative = inhibition [1] 15.5% | activity change, negative = inhibition [2] -2.98% | activity, negative = inhibition [3] 3.1% | Potency [4] > 20.6 µM

CCOC(=O)/C(C#N)=C1/SC(CCO)C(=O)N1c1ccccc1 (stereo not given)
inactive: activity change, negative = inhibition [1] -6.66% | activity change, negative = inhibition [2] 2.53% | activity, negative = inhibition [3] -3.36% | Potency [4] > 20.6 µM

CN(C)CCOC(=O)Cc1ccc(Cl)cc1
inactive: activity change, negative = inhibition [1] 12% | activity change, negative = inhibition [2] -7.05% | activity, negative = inhibition [3] -4.76% | Potency [4] > 20.6 µM

COc1ccc(C(CC(=O)N2CCOCC2)C(C)C)cc1 (stereo not given)
inactive: activity change, negative = inhibition [1] 8.67% | activity change, negative = inhibition [2] 3.99% | activity, negative = inhibition [3] -3.69% | Potency [4] > 20.6 µM

COCc1[nH]nc2c1C(c1ccnc3ccccc13)C(C#N)=C(N)O2 (stereo not given)
inactive: activity change, negative = inhibition [1] -7.4% | activity change, negative = inhibition [2] 17.7% | activity, negative = inhibition [3] -1.49% | Potency [4] > 20.6 µM

CS(=O)(=O)CCC(C(=O)n1nnc2ccccc21)N1C(=O)c2ccccc2C1=O (stereo not given)
inactive: activity change, negative = inhibition [1] -2.33% | activity change, negative = inhibition [2] -13.1% | activity, negative = inhibition [3] -20.7% | Potency [4] > 20.6 µM

CCc1cc2c(=O)c(-c3cscn3)coc2cc1O
inactive: activity change, negative = inhibition [1] -3.15% | activity change, negative = inhibition [2] -8.09% | activity, negative = inhibition [3] -14.6% | Potency [4] > 20.6 µM

COC(=O)c1ccc(CN(C(C)=O)c2ccccc2)o1
inactive: activity change, negative = inhibition [1] 10.5% | activity change, negative = inhibition [2] -7.2% | activity, negative = inhibition [3] 7.8% | Potency [4] > 20.6 µM

CN(C1CCS(=O)(=O)C1)S(=O)(=O)c1cccc2nsnc12 (stereo not given)
inactive: activity change, negative = inhibition [1] -3.76% | activity change, negative = inhibition [2] 18.9% | activity, negative = inhibition [3] 1.43% | Potency [4] > 20.6 µM

CCSc1nnc(N(CCC(=O)O)CCC(=O)O)s1
inactive: activity change, negative = inhibition [1] 2.21% | activity change, negative = inhibition [2] 5.3% | activity, negative = inhibition [3] -4.16% | Potency [4] > 20.6 µM

O=C(O)c1c[nH]c2ccc(S(=O)(=O)N3CCOCC3)cc12
inactive: activity change, negative = inhibition [1] 13.4% | activity change, negative = inhibition [2] -7.03% | activity, negative = inhibition [3] 6.65% | Potency [4] > 20.6 µM

Cc1cc2c(C)nc(Cc3ccccc3)nc2o1
inactive: activity change, negative = inhibition [1] -3.87% | activity change, negative = inhibition [2] -3.38% | activity, negative = inhibition [3] 5.35% | Potency [4] > 20.6 µM

N#Cc1c(NCCN)nc(NCc2ccccc2)c2c1CCN(Cc1ccccc1)C2
inactive: activity change, negative = inhibition [1] 0.0828% | activity change, negative = inhibition [2] 21.6% | activity, negative = inhibition [3] -5.14% | Potency [4] > 20.6 µM

COC(=O)c1ccc(Cn2c(O)c(N=O)c3ccccc32)o1
inactive: activity change, negative = inhibition [1] -14.4% | activity change, negative = inhibition [2] 18.3% | activity, negative = inhibition [3] 3.14% | Potency [4] > 20.6 µM

O=C(NCCCn1ccnc1)C(Cc1ccccc1)N1C(=O)c2ccccc2C1=O (stereo not given)
inactive: activity change, negative = inhibition [1] -14.7% | activity change, negative = inhibition [2] 7.45% | activity, negative = inhibition [3] 5.97% | Potency [4] > 20.6 µM

Cc1ccc(C2CC(C(F)(F)F)n3ncc(C(N)=O)c3N2)cc1 (stereo not given)
inactive: activity change, negative = inhibition [1] -3.17% | activity change, negative = inhibition [2] 2.37% | activity, negative = inhibition [3] 5.84% | Potency [4] > 20.6 µM

CN(CCOC(=O)c1ccc2c(c1)OCCO2)Cc1ccccc1
inactive: activity change, negative = inhibition [1] 17.7% | activity change, negative = inhibition [2] -3.33% | activity, negative = inhibition [3] -4.47% | Potency [4] > 20.6 µM

Cn1nnnc1-c1cc(Br)ccc1NC(=O)c1ccccc1
inactive: activity change, negative = inhibition [1] 28.6% | activity change, negative = inhibition [2] -1.05% | activity, negative = inhibition [3] 24.3% | Potency [4] > 20.6 µM

CC(C)Cc1nc(NCCN2CCOCC2)c(C#N)c2c1COC(C)(C)C2
inactive: activity change, negative = inhibition [1] -8.99% | activity change, negative = inhibition [2] -9.59% | activity, negative = inhibition [3] 19.2% | Potency [4] > 20.6 µM

O=C(C1=C(O)C(=O)N(c2ncccn2)C1c1cccc(Cl)c1)c1ccco1 (stereo not given)
inactive: activity change, negative = inhibition [1] -4.37% | activity change, negative = inhibition [2] 22.6% | activity, negative = inhibition [3] -6.45% | Potency [4] > 20.6 µM

COc1cccc(-c2nn3c(-c4ccco4)nnc3s2)c1
inactive: activity change, negative = inhibition [1] -16% | activity change, negative = inhibition [2] 2.73% | activity, negative = inhibition [3] 6.95% | Potency [4] > 20.6 µM

Cn1c(NCCN2CCCCC2)cc(=O)n(C)c1=O
inactive: activity change, negative = inhibition [1] 6.19% | activity change, negative = inhibition [2] -24.7% | activity, negative = inhibition [3] 9.99% | Potency [4] > 20.6 µM
